Drawing on PubChem BioAssay (EPA / NIEHS), this text covers outcome and AC50 for 40 compounds.

Results filed as inconclusive are left out. Active and inactive are the calls of the source. Rule for the calls: active = hit-call score of the fitted dose curve at least 0.9, where 1 is the maximum; inconclusive = response in the unintended direction; inactive = score below 0.9.

The assay can be described thus: ACEA_AR_agonist_AUC_viability: ACEA Biosciences xCELLigence Real-Time Cell Analysis on Androgen Receptor Agonism for Viability (AID 2283775).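 For AC50: viability read 80 hours after compound addition.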 How it is done: ACEA_AR_agonist is a cell-based, single-readout assay that uses 22Rv1, a human prostate cancer cell line, with measurements taken at 80 hours after chemical dosing in a 384-well plate, although TO5 and TO6 (mc0.srcf) used a 96-well plate. Differences in plate size can be ignored given data normalization.ACEA_AR_80hr is one of two assay component(s) measured or calculated from the ACEA_AR assay. It is designed to make measurements of real-time cell-growth kinetics, a form of growth reporter, as detected with electrical impedance signals by Real-Time Cell Electrode Sensor (RT-CES) technology.Data from the assay component ACEA_AR_AUC_viability was analyzed in the positive analysis fitting direction relative to DMSO as the negative control and baseline of activity. Using a type of growth reporter, loss-of-signal activity can be used to understand changes in the viability. Furthermore, this assay endpoint can be referred to as a secondary readout, because this assay has produced multiple assay endpoints where this one serves a viability function. To generalize the intended target to other relatable targets, this assay endpoint is annotated to the cell cycle intended target family, where the subfamily is cytotoxicity.
The xCELLigence system Multi-E-Plate stations were used to measure the time-dependent response to chemicals. Each compound was tested in an eight-point, 1:4 serial dilution series starting at a maximum final concentration of 100 uM. A maximum starting concentration of 0.5% DMSO was present in the 100 uM chemical samples and was diluted along with the test article dilution series. The screen was performed in biological duplicate using two separate, 96-well, E-Plates 96 for each dilution series (n = 2). Positive controls (MG132 and testosterone) and a negative control (assay media) were tested in quadruplicate on each testing plate. Then, 0.5% and 0.125% DMSO were tested in duplicates in each plate to serve as solvent controls for the 2 highest concentrations of testing compounds: 100 uM and 25 uM. Reference compounds were tested with 8 concentrations with 1:5 serial dilutions. All screening was carried out by ACEA Biosciences, Inc. (San Diego, CA). 22Rv1 cells purchased from ATCC were maintained in media supplemented with 10% fetal bovine serum (FBS). Before screening, 22Rv1 cells were preconditioned in assay medium. Cells were then detached and seeded in E-Plates 96 in assay medium. After overnight monitoring of growth once every hour, compounds were added to […] cells and remained in the medium until the end of the experiment. Cellular responses were then recorded once every 5 min for the first 5 h, and once every hour for an additional 100 h.
In the case of `O=C1OC(=O)C2C3C=CC(C3)C12` (stereo not given), the call was inactive.

Regarding `CCCN(C1CCN(C(=O)C2CCNCC2)CC1)[C@@H]1CCc2ccc(OC)cc2C1`, the AC50 was 75 µM (active).

Turning to `CCCCC(CC)COC(=O)CCCCCCCCC(=O)OCC(CC)CCCC` (stereo not given), the result was inactive.

For `O=C(O)CCN(C1(C(=O)NO)CCCC1)S(=O)(=O)c1ccc(Oc2ccc(F)cc2)cc1`, the compound was called inactive.

As to `COc1ccc(/C=C/S(=O)(=O)NC(=O)c2ccc(C)cc2Cl)cc1`, the AC50 was 16.3 µM (active).

For `CC[C@H]1CC[C@H](NCc2cc3c(cc2OC)[C@H]2C[C@H]2C(=O)N3C)[C@H](c2ccccc2)N1`, the AC50 is 17.5 µM (active).

As for `Nc1ccc(Nc2ccccc2)cc1`, the AC50 is 93 µM (active).

Take `CCOCCO`: the call was inactive.

As to `CC(C)=CCC/C(C)=C/CO`, the AC50 is 33 µM (active).

As for `CC[C@H](C)C(=O)O[C@H]1C[C@@H](C)C=C2C=C[C@H](C)[C@H](CC[C@@H]3C[C@@H](O)CC(=O)O3)[C@H]21`, the compound was classed as inactive.

For the compound `CC[C@H]1OC(=O)[C@H](C)[C@@H](O[C@H]2C[C@@](C)(OC)[C@@H](O)[C@H](C)O2)[C@H](C)[C@@H](O[C@@H]2O[C@H](C)C[C@H](N(C)C)[C@H]2O)[C@](C)(O)C[C@@H](C)C(=O)[C@H](C)[C@@H](O)[C@]1(C)O`, the compound was classed as inactive.

For `NC(=O)NO`, the call was inactive.

As to `Cc1ccc(C)c(O)c1`, the compound was classed as inactive.

As to `CCNc1ccccc1`, the compound was called inactive.

As for `Cc1ccc(S(=O)(=O)O)cc1C`, the compound was called inactive.

With `Clc1nc(Cl)c(Cl)c(Cl)c1Cl`, the outcome was inactive.

`CC(C)CCCCCCCOC(=O)CCCCC(=O)OCCCCCCCC(C)C`: the outcome was inactive.

Take `O=C(CCCCCCCCc1cccnc1)N1CCC(C=C(c2ccccc2)c2ccccc2)CC1`: the AC50 is 11.4 µM (active).

As to `CCOCCOCCOCCO`, the outcome was inactive.

On to `CNCc1ccc(NC(=O)c2c[nH]c3c2C(=O)CCC3)cc1`, for which the AC50 was 50 µM (active).

Consider `COC(=O)CC(=O)OC`, for which the result was inactive.

Consider `CC(O)CN(CCN(CC(C)O)CC(C)O)CC(C)O` (stereo not given), for which the result was inactive.

In the case of `CCN(C(=O)c1cc(C)cc(OC[C@H](C)Nc2ccncc2)c1)C(C)C`, the AC50 is 33.8 µM (active).

For `COc1ccc(-n2nc(C(F)F)cc2-c2ccc(S(C)=O)cc2)cc1` (stereo not given), the compound was called inactive.

For `COc1ccc2sc(C(=O)Nc3nnn[nH]3)c(OC(C)C)c2c1`, the AC50 is 9.32 µM (active).

Consider `C1=CCCC=CCCC=CCC1`, for which the compound was called inactive.

Regarding `C=CC(=C)CCC=C(C)C`, the outcome was inactive.

As for `CC1(C)C(=O)N(Br)C(=O)N1Br`, the compound was called inactive.

Take `C1N2CN3CN1CN(C2)C3`: the call was inactive.

Turning to `O=C(NS(=O)(=O)/C=C/c1ccccc1)c1ccc(F)cc1Cl`, the AC50 was 5.76 µM (active).

In the case of `O=C1CCC(N2C(=O)c3ccccc3C2=O)C(=O)N1` (stereo not given), the compound was classed as inactive.

With `CC(C)=CCCC(C)CCO` (stereo not given), the outcome was inactive.

For the compound `COC(=O)c1c(Cl)c(Cl)c(C(=O)OC)c(Cl)c1Cl`, the call was inactive.

As for `O=C(OC[C@H]1O[C@@H](OC(=O)c2cc(O)c(O)c(OC(=O)c3cc(O)c(O)c(O)c3)c2)[C@H](OC(=O)c2cc(O)c(O)c(OC(=O)c3cc(O)c(O)c(O)c3)c2)[C@@H](OC(=O)c2cc(O)c(O)c(OC(=O)c3cc(O)c(O)c(O)c3)c2)[C@@H]1OC(=O)c1cc(O)c(O)c(OC(=O)c2cc(O)c(O)c(O)c2)c1)c1cc(O)c(O)c(OC(=O)c2cc(O)c(O)c(O)c2)c1`, the AC50 was 26.3 µM (active).

Take `On1ccccc1=S`: the AC50 was 9.92 µM (active).

As to `O=c1n(CC2CO2)c(=O)n(CC2CO2)c(=O)n1CC1CO1` (stereo not given), the AC50 is 0.571 µM (active).

With `Cc1ccc(O)cc1`, the result was inactive.

In the case of `CCCCCCCCCCCCCCCO`, the AC50 is 78.9 µM (active).

Consider `O=C1CCCCCN1`, for which the compound was classed as inactive.

In the case of `CC(=O)OCCC(C)C`, the outcome was inactive.

The AC50 is the midpoint of the concentration-response curve, whichever way the signal moves.
